# Experimental data reported in PubChem BioAssay (NCATS).
# Unmarked numbers belong to inactive results. For some of these results: Results with a measured potency or affinity are listed apart. Active and inactive are the calls of the source. Numbered stars: 1 amine (or outer) side, 2 acyl side, 3 side chain; on linkers, the order of the positions; unused ones are H or OH. Bridge positions count the residues as written; N and C are the ends. Square brackets hold non-standard residues; d marks the D form. Peptide text beside a SMILES is read from it. I, II: the chains in the order shown. Actinocin(9to1) = Cc1c2oc3c(C)ccc(C(=O)[*:1])c3nc-2c(C(=O)[*:2])c(N)c1=O; NMeV = CN[C@H](C(=O)O)C(C)C; Sar = CNCC(=O)O
# Columns and labels:
# [1] = Ebola virus entry assay, green fluorescence channel
# [2] = Ebola virus entry assay, blue channel fluorescence
# For efficacy in this document: 0% is about no effect.
SMILES,efficacy [1] [%],outcome [2],AC50 [2]
"Cc1c2oc3c(C)ccc(C(=O)N[C@@H]4C(=O)N[C@H](C(C)C)C(=O)N5CCC[C@H]5C(=O)N(C)CC(=O)N(C)[C@@H](C(C)C)C(=O)O[C@@H]4C)c3nc-2c(C(=O)N[C@@H]2C(=O)N[C@H](C(C)C)C(=O)N3CCC[C@H]3C(=O)N(C)CC(=O)N(C)[C@@H](C(C)C)C(=O)O[C@@H]2C)c(N)c1=O (I: T[dV]P[Sar][NMeV] / II: T[dV]P[Sar][NMeV]; ester I:1-I:C, II:1-II:C; linker I:N-II:N via Actinocin(9to1))",27.3,inactive,–
CC(C)(C)NC(=O)[C@H]1CC[C@H]2[C@@H]3CC[C@H]4NC(=O)C=C[C@]4(C)[C@H]3CC[C@]12C,71.8,inactive,–
CC(C)NCC(O)COc1cccc2[nH]ccc12 (stereo not given),-19.5,inactive,–
NC(=O)c1cn(Cc2c(F)cccc2F)nn1,-11.2,inactive,–
CCCCNC(=O)NS(=O)(=O)c1ccc(C)cc1,-19.2,inactive,–
O=C(O)c1ccc(-n2nc(-c3ccccc3O)nc2-c2ccccc2O)cc1,48,inactive,–
NS(=O)(=O)Cc1noc2ccccc12,-13.2,inactive,–
CN1C[C@H]2c3ccccc3Oc3ccc(Cl)cc3[C@@H]2C1,60.4,inactive,–
C[C@]12CC[C@@H]3c4ccc(O)cc4C[C@@H](CCCCCCCCCS(=O)CCCC(F)(F)C(F)(F)F)[C@H]3[C@@H]1CC[C@@H]2O (stereo not given in full),40.4,inactive,–
N[C@@H](Cc1cc(I)c(Oc2cc(I)c(O)c(I)c2)c(I)c1)C(=O)O,-10,inactive,–
COc1cc2c(cc1OC)[C@@H]1CC(=O)[C@@H](CC(C)C)CN1CC2,24.3,inactive,–
NC[C@H](O)c1ccc(O)c(O)c1,112,inactive,–
Cc1nc(-c2ccc(OCC(C)C)c(C#N)c2)sc1C(=O)O,65.9,inactive,–
O=P(O)(O)C(O)(Cc1cccnc1)P(=O)(O)O,-17.5,inactive,–
CCc1nc(N)nc(N)c1-c1ccc(Cl)cc1,26.9,inactive,–
CNCC[C@@H](Oc1ccccc1C)c1ccccc1,103,inactive,–
Oc1ccc(C2CNCCc3c2cc(O)c(O)c3Cl)cc1 (stereo not given),16.5,inactive,–
Cc1[nH]c(=O)c(C#N)cc1-c1ccncc1,-19.3,inactive,–

SMILES,efficacy [1] [%],outcome [2],AC50 [2]
CCCN(CCC)CCc1cccc2c1CC(=O)N2,29.5,inactive,–
Cc1cn[nH]c1,-9.66,inactive,–
O=C1NC(c2ccccc2)(c2ccccc2)C(=O)N1COP(=O)(O)O,-16,inactive,–
CC(=O)OCC(CCn1cnc2cnc(N)nc21)COC(C)=O,17.3,inactive,–
CN(C)CCc1c[nH]c2ccc(C[C@H]3COC(=O)N3)cc12,-13.2,inactive,–
CC(=O)O[C@]1(C(C)=O)CC[C@H]2[C@@H]3C=C(Cl)C4=CC(=O)[C@@H]5C[C@@H]5[C@]4(C)[C@H]3CC[C@@]21C,67.4,inactive,–
CNCCC(Oc1ccc(C(F)(F)F)cc1)c1ccccc1 (stereo not given),-180,–,14.1 µM (active)
CC(=O)O[C@]1(C(C)=O)CC[C@H]2[C@@H]3C=C(C)C4=CC(=O)CC[C@]4(C)[C@H]3CC[C@@]21C,20,inactive,–
COc1cc(NCc2ccc3nc(N)nc(N)c3c2C)cc(OC)c1OC,44.2,inactive,–
Nc1nnc(-c2cccc(Cl)c2Cl)c(N)n1,-18.2,inactive,–
COc1cc2nc(N3CCN(C(=O)C4COc5ccccc5O4)CC3)nc(N)c2cc1OC (stereo not given),97.9,inactive,–
CCCCN1C[C@H](O)[C@@H](O)[C@H](O)[C@H]1CO,19.9,inactive,–
CCN(CCO)CCCC(C)Nc1ccnc2cc(Cl)ccc12 (stereo not given),21.3,inactive,–
CN(C)C(=N)N=C(N)N,-14,inactive,–
CC1=NS(=O)(=O)c2cc(Cl)ccc2N1,-18.7,inactive,–
NC(=O)NO,10,inactive,–
OCCN1CCN(CCCN2c3ccccc3Sc3ccc(Cl)cc32)CC1,88.4,–,6.31 µM (active)
